Results on 20 compounds are retold here after PubChem BioAssay AID743311 (Broad Institute, 2014).

Structures are written as SMILES. Results with a measured potency or affinity are listed apart. A number with no mark means an inactive call. The source made the active and inactive calls. The rule behind the calls is not given here.

This experiment in a line: HepG2 cell cytotoxicity, dose response, cytotoxicity control, plate reader, dry powder, set 6 (AID 743311). The following applies: series mostly up to 26 µM; activity change, negative = cytotoxicity: at the top concentration.
`Cc1cccc(OCCn2c(=S)[nH]c3c(F)cccc32)c1`: the call was inactive.

Regarding `CC(C)c1ccccc1NCCn1c(=S)[nH]c2ccccc21`, the “activity change, negative = cytotoxicity” value is -15.4%.

As to `OCc1nc2ccccc2n1CCOc1ccccc1`, the “activity change, negative = cytotoxicity” value is 6.61%.

Regarding `Clc1ccc(OCCn2cnc3ccccc32)cc1`, the “activity change, negative = cytotoxicity” value is 13.3%.

For the compound `COc1ccccc1OCCn1c(=S)[nH]c2ccccc21`, the “activity change, negative = cytotoxicity” value is 10.4%.

Regarding `Cc1ccc(OCCn2cnc3cc(C)c(C)cc32)cc1`, the “activity change, negative = cytotoxicity” value was 31.3%.

Turning to `COc1ccc(OCCn2cnc3ccccc32)cc1`, the “activity change, negative = cytotoxicity” value was 18.3%.

Regarding `CCc1nc2ccccc2n1CCOc1ccccc1`, the “activity change, negative = cytotoxicity” value is 28.5%.

Take `Cc1ccccc1OCCn1cnc2ccccc21`: the “activity change, negative = cytotoxicity” value is 15.2%.

Take `FC(F)(F)c1cccc(OCCn2cnc3ccccc32)c1`: the “activity change, negative = cytotoxicity” value was 27.1%.

For the compound `CCSc1nc2ccccc2n1CCOc1ccccc1`, the “activity change, negative = cytotoxicity” value was 31.5%.

For `c1ccc2c(c1)ncn2CCOc1ccc2c(c1)CCC2`, the “activity change, negative = cytotoxicity” value is -6.54%.

For the compound `Fc1cccc2c1[nH]c(=S)n2CCOc1ccccc1`, the “activity change, negative = cytotoxicity” value is 0.48%.

For the compound `CCCCc1nc2ccccc2n1CCOc1ccccc1`, the “activity change, negative = cytotoxicity” value is 16.6%.

With `CC(C)Oc1ccc(OCCn2cnc3ccccc32)cc1`, the “activity change, negative = cytotoxicity” value was 22.7%.

As to `CSc1nc2ccccc2n1CCOc1ccccc1`, the “activity change, negative = cytotoxicity” value is -20.3%.

In the case of `Cc1ccc2c(c1)[nH]c(=S)n2CCOc1ccccc1`, the “activity change, negative = cytotoxicity” value is -0.904%.

In the case of `CC(C)Oc1cccc(OCCn2cnc3ccccc32)c1`, the “activity change, negative = cytotoxicity” value was -12.9%.

As for `Cc1ccc(C(C)C)c(OCCn2c(=S)[nH]c3ccccc32)c1`, the “activity change, negative = cytotoxicity” value is 9.57%.

As for `Cc1cc2ncn(CCOc3ccccc3)c2cc1C`, the “activity change, negative = cytotoxicity” value was -8.27%.
